# Structures can show the parent of a compound that is named as a salt.
# Test system: Drosophila S2 cl14 SmoIP sensor cells
# Test: normalized SmoIP GFP fluorescence (untreated unstimulated = 0%, untreated Hh-stimulated = 100%); higher = more Smo activation sensor fluorescence
# Details: stimulation: mock conditioned medium (-Hh); compound concentration: 2 uM; 24 h
# 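Further: flow cytometry read-out as median GFP intensity of gated cells, compounds added 30 min before Hh-conditioned or mock medium, mock-treated cells serving as unstimulated baseline.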
row,SMILES,normalized SmoIP GFP fluorescence [%]
1,COc1ccccc1OCC(O)CN1CCN(CC(=O)Nc2c(C)cccc2C)CC1 (stereo unspecified) [Ranolazine-dihydrochloride],2.97
2,O=C1NCCc2[nH]c(-c3ccncc3)cc21,-0.477
3,OC[C@H]1O[C@@H](c2ccc(Cl)c(Cc3ccc(O[C@H]4CCOC4)cc3)c2)[C@H](O)[C@@H](O)[C@@H]1O,-7.78
4,O=C(CSc1nc2c(c(=O)n1-c1ccccc1)SCC2)Nc1ccc(-c2ccccc2)cn1,-3.16
5,c1cn2cc(-c3ccc4cn[nH]c4c3)nc(Nc3ccc(N4CCOCC4)cc3)c2n1,2.97
6,CCc1cc(Nc2nccc(-c3c(-c4ccc(OC)c(C(=O)Nc5c(F)cccc5F)c4)nc4ccccn34)n2)c(OC)cc1N1CCC(N2CCN(S(C)(=O)=O)CC2)CC1,25.3
